From PMC4336329 (PLoS ONE, 2015) come the findings set out here.

SMILES strings stand for the structures. The whole screen tested about 310,000 compounds, of which about 14,000 (4.5%) showed an effect of 50% or more. The effect is printed as a negative number. This is one part of a sample in which strong results are shown more often than they occur.
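Further: peak tail current of the secondary pulse compared with the same well before compound.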

The test deals with human ether-à-go-go-related gene (hERG) potassium channel (human, UniProt Q12809). The test is described as follows: primary screen, population patch clamp on CHO cells stably expressing hERG; higher = less effect of the substance.
Sequence of human ether-à-go-go-related gene (hERG) potassium channel (Q12809 whole entry, looked up): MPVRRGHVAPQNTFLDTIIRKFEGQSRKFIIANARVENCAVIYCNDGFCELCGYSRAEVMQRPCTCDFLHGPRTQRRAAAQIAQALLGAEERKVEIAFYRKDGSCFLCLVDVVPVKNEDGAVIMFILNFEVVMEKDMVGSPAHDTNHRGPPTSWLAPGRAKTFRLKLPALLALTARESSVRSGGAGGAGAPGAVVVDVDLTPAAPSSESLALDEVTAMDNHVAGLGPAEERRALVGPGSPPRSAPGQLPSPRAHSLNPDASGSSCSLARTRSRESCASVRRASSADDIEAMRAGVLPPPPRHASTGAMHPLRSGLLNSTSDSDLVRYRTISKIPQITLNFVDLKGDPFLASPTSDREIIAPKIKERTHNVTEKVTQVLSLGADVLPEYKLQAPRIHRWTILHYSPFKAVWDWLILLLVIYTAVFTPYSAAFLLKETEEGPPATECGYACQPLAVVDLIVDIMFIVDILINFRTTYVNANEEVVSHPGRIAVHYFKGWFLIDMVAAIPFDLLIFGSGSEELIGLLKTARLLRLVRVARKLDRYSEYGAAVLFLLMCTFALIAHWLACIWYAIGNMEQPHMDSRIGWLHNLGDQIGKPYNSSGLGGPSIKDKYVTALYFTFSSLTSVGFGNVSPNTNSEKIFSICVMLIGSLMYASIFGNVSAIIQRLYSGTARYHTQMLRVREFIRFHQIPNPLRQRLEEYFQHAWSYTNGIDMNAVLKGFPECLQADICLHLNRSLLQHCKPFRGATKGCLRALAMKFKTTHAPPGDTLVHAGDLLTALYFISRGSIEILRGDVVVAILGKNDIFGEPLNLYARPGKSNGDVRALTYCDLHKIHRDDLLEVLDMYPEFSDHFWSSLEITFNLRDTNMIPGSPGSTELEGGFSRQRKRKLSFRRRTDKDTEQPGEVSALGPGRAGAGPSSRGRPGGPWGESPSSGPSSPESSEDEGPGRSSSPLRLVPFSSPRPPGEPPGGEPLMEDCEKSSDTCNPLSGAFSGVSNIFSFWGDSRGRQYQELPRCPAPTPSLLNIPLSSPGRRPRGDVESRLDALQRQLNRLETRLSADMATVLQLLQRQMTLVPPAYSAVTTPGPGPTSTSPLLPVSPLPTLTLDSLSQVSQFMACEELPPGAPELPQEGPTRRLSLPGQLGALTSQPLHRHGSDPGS
On to `COc1ccc(C2CC(=O)C(C=NCCN3CCN(C(C)=O)CC3)=C(O)C2)cc1` (stereo not shown), for which the “hERG current change (%, negative = inhibition) at 10uM” value turned out to be -1.68%.

Take `O=C(O)CCCC(=O)N1N=C(c2ccco2)CC1c1ccco1` (stereo not shown): the “hERG current change (%, negative = inhibition) at 10uM” value amounted to 9.6%.

As to `CCN(CC)S(=O)(=O)c1ccc(C)c(NC(=O)COC(=O)CNC(=O)c2ccc(C(C)(C)C)cc2)c1`, the “hERG current change (%, negative = inhibition) at 10uM” value is reported as 7.12%.

As for `COc1ccc(/C=C(\NC(=O)c2ccc(OC)cc2)C(=O)N2CCCCC2)cc1`, the “hERG current change (%, negative = inhibition) at 10uM” value amounted to -3.21%.

`CCN(c1ccccc1)S(=O)(=O)c1ccc(C(=O)Nc2nccs2)cc1`: the “hERG current change (%, negative = inhibition) at 10uM” value was determined as 8.62%.

As for `COC(=O)Cc1ccc(NC(=S)NCCO)cc1`, the “hERG current change (%, negative = inhibition) at 10uM” value amounted to 17.6%.

With `Cc1noc(C)c1COc1ccc(C(=O)N2CCN(c3ccccc3O)CC2)cc1`, the “hERG current change (%, negative = inhibition) at 10uM” value turned out to be -14.4%.

In the case of `Br.Cc1cc(C)cc(OCC(=O)NN2Cc3ccccc3C2=N)c1`, the “hERG current change (%, negative = inhibition) at 10uM” value turned out to be -11.6%.

For `C[n+]1c(-c2ccccc2)sc2ccccc21.[O-][Cl+3]([O-])([O-])[O-]`, the “hERG current change (%, negative = inhibition) at 10uM” value came to 23.1%.

On to `Nn1c(SCC(=O)Nc2ccc(F)cc2)nnc1-c1ccccn1`, for which the “hERG current change (%, negative = inhibition) at 10uM” value was -53.6%.

Regarding `Cc1cc(C)c2nc(N3CCC(C(=O)NCc4ccccn4)CC3)sc2c1`, the “hERG current change (%, negative = inhibition) at 10uM” value is -25.3%.

`Br.N#Cc1ccc(OCC(=O)NN2Cc3ccccc3C2=N)cc1`: the “hERG current change (%, negative = inhibition) at 10uM” value was 4.14%.

For `O=C(Nc1ccccc1C(F)(F)F)c1cc(S(=O)(=O)N2CCC3(CC2)OCCO3)ccc1F`, the “hERG current change (%, negative = inhibition) at 10uM” value was -17.1%.

As to `COc1cc(NC(=O)CN(C)S(=O)(=O)c2ccc(-c3ccc(=O)[nH]n3)s2)cc(OC)c1`, the “hERG current change (%, negative = inhibition) at 10uM” value is -5.53%.

Take `CCC(c1nnnn1C1CCCCC1)N1CCN(C2CCCC2)CC1.Cl` (stereo not shown): the “hERG current change (%, negative = inhibition) at 10uM” value is listed as -3.77%.

In the case of `Cc1ccccc1C(=O)Nc1ccccc1C(=O)NC1CC1`, the “hERG current change (%, negative = inhibition) at 10uM” value was 6.72%.

For the compound `O=C(CN1CCOCC1)Nc1ncc(Cc2cccc3ccccc23)s1`, the “hERG current change (%, negative = inhibition) at 10uM” value is reported as -23.3%.

Consider `C(=N\Nc1nc(N2CCCC2)nc(N2CCCC2)n1)/c1ccncc1`, for which the “hERG current change (%, negative = inhibition) at 10uM” value is 2.85%.

On to `CCCCC[n+]1ccn(C2=C([O-])c3ccccc3C(=O)/C2=N\S(=O)(=O)c2ccc(Br)cc2)c1`, for which the “hERG current change (%, negative = inhibition) at 10uM” value is reported as -39.1%.

As for `CC(C)C[C@H](NC(=O)C1CC(=O)N(c2ccc(F)cc2)C1)C(=O)N1CCCCC1` (stereo partly shown), the “hERG current change (%, negative = inhibition) at 10uM” value is reported as -0.716%.

With `CCCC(=O)N(CCN1CCOCC1)c1nc2c(OC)ccc(OC)c2s1.Cl`, the “hERG current change (%, negative = inhibition) at 10uM” value was -15.5%.

Take `C=CCn1c(SCC(=O)N2CCOCC2)nc2ccccc2c1=O`: the “hERG current change (%, negative = inhibition) at 10uM” value came to -28.4%.

Consider `O=C(NCc1ccncc1)c1ccccc1Nc1ccc(SC(F)F)cc1`, for which the “hERG current change (%, negative = inhibition) at 10uM” value is listed as -63.9%.

`Cc1cccn2c(=O)c3cc(C(=O)NC(C)C)c(=N)n(Cc4ccncc4)c3nc12`: the “hERG current change (%, negative = inhibition) at 10uM” value was -72.4%.

On to `CCCCN(C)CCCNC(=O)c1cn(CC)c2ccc(S(=O)(=O)N3CCOCC3)cc2c1=O`, for which the “hERG current change (%, negative = inhibition) at 10uM” value amounted to 10.3%.

As to `CC(C)N(C(=O)CSc1nc(COc2ccccc2)nc2ccccc12)C(C)C`, the “hERG current change (%, negative = inhibition) at 10uM” value was determined as -4.66%.

With `Cc1ccc(SCC(=O)NC(=O)NCCC(C)C)c(C)c1`, the “hERG current change (%, negative = inhibition) at 10uM” value is on record as -1.09%.

Regarding `COc1ccccc1CN1CCN(Cc2ccc(Cl)cc2)CC1.O=C(O)C(=O)O`, the “hERG current change (%, negative = inhibition) at 10uM” value is -62.5%.

Take `c1ccc(CN2CCN(c3nc(-c4ccccc4)nc4ccccc34)CC2)cc1`: the “hERG current change (%, negative = inhibition) at 10uM” value was found to be 8.72%.

Turning to `COc1ccc(Cl)cc1C(=O)NCC(c1ccco1)N1CCCC1` (stereo not shown), the “hERG current change (%, negative = inhibition) at 10uM” value is given as -44.5%.

On to `C=CCn1c(SCc2c(F)cccc2Cl)nnc1-c1ccco1`, for which the “hERG current change (%, negative = inhibition) at 10uM” value turned out to be -19.3%.

For the compound `CCC(=O)N1CCN(c2ccc(NC(=O)c3cc4ccccc4o3)cc2Cl)CC1`, the “hERG current change (%, negative = inhibition) at 10uM” value is on record as -67.7%.

Regarding `O=C(NC1CCN(Cc2ccccc2)CC1)C1CCN(S(=O)(=O)c2ccc(Cl)cc2)CC1`, the “hERG current change (%, negative = inhibition) at 10uM” value is -73.2%.

With `O=C(c1ccco1)N1CCN(C(=O)c2ccccc2OCc2ccc(Cl)cc2)CC1`, the “hERG current change (%, negative = inhibition) at 10uM” value was -75.9%.

On to `CC[n+]1c(/C=C/Nc2ccccc2)oc2ccccc21.[I-]`, for which the “hERG current change (%, negative = inhibition) at 10uM” value is -70.4%.

For the compound `Cc1ccc(C(=O)N/C(=C\c2ccc(-c3ccccc3[N+](=O)[O-])o2)C(=O)NCCCN2CCOCC2)cc1`, the “hERG current change (%, negative = inhibition) at 10uM” value was -61.9%.

For the compound `C/C=C(/C)C(=O)O[C@H]1[C@@H](O)c2c(ccc3ccc(=O)oc23)OC1(C)C`, the “hERG current change (%, negative = inhibition) at 10uM” value was determined as 3.92%.

Take `C=CCN1C(=O)C(CC(=O)O)SC1=Nc1c(C)n(C)n(-c2ccccc2)c1=O` (stereo not shown): the “hERG current change (%, negative = inhibition) at 10uM” value is reported as 1.73%.

In the case of `C/C(CC(=O)NCc1ccco1)=N\NC(=O)c1ccc([N+](=O)[O-])cc1Cl`, the “hERG current change (%, negative = inhibition) at 10uM” value stood at 10.5%.

`Cc1ccc(Cl)cc1N1CCN(C(=S)NCc2ccco2)CC1`: the “hERG current change (%, negative = inhibition) at 10uM” value is listed as 37.1%.

Regarding `COc1cccc(CN2CCN(CCc3ccccc3)C(CCO)C2)c1OC` (stereo not shown), the “hERG current change (%, negative = inhibition) at 10uM” value is listed as -34.8%.

Take `O=C(CSc1n[nH]c(-c2ccco2)n1)Nc1ccccc1`: the “hERG current change (%, negative = inhibition) at 10uM” value was -20.4%.

On to `CCCCNC(=S)Nc1ccc(Cl)cc1`, for which the “hERG current change (%, negative = inhibition) at 10uM” value is 3.01%.

For the compound `CCOC(=O)N1CCN(C(=O)/C(=C/c2cccc3ccccc23)NC(=O)c2ccc(OC)c(OC)c2)CC1`, the “hERG current change (%, negative = inhibition) at 10uM” value was found to be -3.14%.

For the compound `CCCOc1ccc(/C=N/NC(=O)CN2CCCCC2)cc1`, the “hERG current change (%, negative = inhibition) at 10uM” value worked out at -49.7%.

In the case of `COc1cccc(-n2cc(CNCc3cn(C)nc3-c3ccccc3F)cn2)c1`, the “hERG current change (%, negative = inhibition) at 10uM” value is given as -19.3%.

For `CCN(CC)C(=O)c1ccc(NC(=O)Cn2nc(C)c3ccccc3c2=O)cc1`, the “hERG current change (%, negative = inhibition) at 10uM” value came to -10.3%.

With `Cc1cccc(NCc2nc3ccccc3n2Cc2ccccc2)c1`, the “hERG current change (%, negative = inhibition) at 10uM” value is recorded as -13.1%.

On to `Cc1nnc(SCC(=O)NC2CCCCCC2)n1C`, for which the “hERG current change (%, negative = inhibition) at 10uM” value is listed as 23.4%.

As for `Cc1c(OC(C)C(=O)NCCCN2CCOCC2)ccc2c1oc(=O)c1ccccc12` (stereo not shown), the “hERG current change (%, negative = inhibition) at 10uM” value is 6.19%.

Consider `Nc1nc(COC(=O)C2CC(=O)N(CCc3ccccc3)C2)nc(Nc2ccccc2)n1` (stereo not shown), for which the “hERG current change (%, negative = inhibition) at 10uM” value is reported as -52.2%.

As for `CC(C)C(=O)Nc1ccc([N+](=O)[O-])cc1Br`, the “hERG current change (%, negative = inhibition) at 10uM” value amounted to -5.22%.

As to `CN(C)S(=O)(=O)c1cccc(NC(=O)COC(=O)CCC(=O)c2ccc(F)cc2)c1`, the “hERG current change (%, negative = inhibition) at 10uM” value came out at -36%.

`CC(=O)COc1ccc2c3c(c(=O)oc2c1C)CCCCC3`: the “hERG current change (%, negative = inhibition) at 10uM” value is recorded as -8.54%.

As to `c1ccc2[nH]c(CSc3ncnc4c3oc3ccccc34)nc2c1`, the “hERG current change (%, negative = inhibition) at 10uM” value is listed as -21.4%.

Regarding `C/C(CC(=O)Nc1cccc(Cl)c1C)=N\NC(=O)Cc1csc(N)n1`, the “hERG current change (%, negative = inhibition) at 10uM” value was 2.42%.

For `NC(=O)[C@@H]1[C@@H]2C(=O)N(c3ccc(F)cc3)C(=O)[C@@H]2[C@H]2C=Cc3ccccc3N21`, the “hERG current change (%, negative = inhibition) at 10uM” value came to 14.2%.

Regarding `O=C(Nc1ccccc1N1CCN(C(=O)c2ccccc2)CC1)c1ccco1`, the “hERG current change (%, negative = inhibition) at 10uM” value is -74.2%.
